Values without a mark were called inactive. Results filed as inconclusive are left out. Where a call stands in place of a potency, no number is given. Activity calls are given as the source filed them. Unless noted, calls follow the shape of the dose curve; as a rule, active = well fitted curve in the direction sought with a large enough effect; inconclusive = small, poorly fitted or top-dose-only effect, or another doubt; inactive = no such curve, though single readings can be large; an effect the other way counts as inactive or inconclusive.
What was measured:
[1] = tested on: Zika virus NS2B-NS3 protease; test: Primary screen GU AMC qHTS for Zika virus inhibitors (AID 1347154); also: nearly all actives have a fitted effect of over 70% in size; also: potency is read from the fitted curve at half-maximal effect
Summary of the method: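 Unlinked Zika NS2B hydrophilic domain/NS3 protease domain noncovalent complex (25 nM final) in 10 mM Tris-HCl pH 8.0, 0.01% Tween 20, with AMC peptide substrate. Fluorescence (ex 340, em 450 nm) change over 15 min, room temperature; percent inhibition fitted to 4-parameter Hill equation.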

[2] = tested on: Zika virus NS2B-NS3 protease (unlinked complex); test: Confirmatory screen GU AMC qHTS for Zika virus inhibitors (AID 1347153); also: nearly all actives have a fitted effect of over 70% in size;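 as to potency: enzyme at 25 nM with substrate at 10 µM below its Km of 18.3 µM; potency is read from the fitted curve at half-maximal effect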
Summary of the method: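 Noncovalent NS2B hydrophilic domain/NS3 protease complex (25 nM) in 10 mM Tris-HCl pH 8.0, 0.01% Tween 20 was preincubated 15 min at room temperature with compounds. Then 10 µM AMC substrate (Km 18.3 µM) was added; fluorescence was read over 15 min and fitted to a 4-parameter Hill equation.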

[3] = Confirmatory screen NINDS Rhodamine qHTS for Zika virus inhibitors (AID 1347161); also: potency is read from the fitted curve at half-maximal effect; nearly all actives have a fitted effect of over 60% in size
Summary of the method: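 Kinetic fluorescence (Ex 480 nm, Em 540 nm) over 15 min with 1.5 microM Rhodamine110 peptide and 25 nM linked protease.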

[4] = tested on: Zika virus NS2B-NS3 protease (linked); test: 384 well plate NINDS AMC confirmatory qHTS for Zika virus inhibitors (AID 1347163); also: potency is read from the fitted curve at half-maximal effect; nearly all actives have a fitted effect of over 50% in size
Summary of the method: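 Enzyme (5, 30 or 60 nM final) first met test compounds for ~15 min. The AMC-tagged peptide Ac-VKTGKR-AMC followed at 30 microM. Fluorescence was then recorded at 25 min and scaled against no-enzyme and no-inhibitor wells.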

[5] = tested on: Zika virus NS2B-NS3 protease (linked construct); test: 384 well plate NINDS Rhodamine confirmatory qHTS for Zika virus inhibitors (AID 1347164); also: potency is read from the fitted curve at half-maximal effect; nearly all actives have a fitted effect of over 65% in size
Summary of the method: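 Compounds are incubated about 15 minutes with linked protease (5, 30 or 60 nM final). Rhodamine 110-tagged Ac-LKRR substrate (10 microM final) is added and fluorescence measured after 25 minutes.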

[6] = HepG2 cells viability qHTS for Zika virus inhibitors (AID 1347168); also: potency is read from the fitted curve at half-maximal effect
Summary of the method: (§1)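 To flag cytotoxic protease inhibitors, viability is measured by ATP-dependent luminescence (CellTiter Glo) after cells attached overnight receive compound for 24 to 48 hours in DMEM with 4% FBS.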

[7] = Primary qHTS for small molecule stabilizers of the endoplasmic reticulum resident proteome: Secreted ER Calcium Modulated Protein (SERCaMP) assay (AID 1508630)
Summary of the method: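 The SH-SY5Y reporter protocol was run at 3 concentrations up to 38.3 uM (primary) or 11 concentrations (follow-up): 16 h compound, 100 nM thapsigargin for 4 h, then extracellular luciferase luminescence.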

[8] = Vero cells viability qHTS for Zika virus inhibitors (AID 1347167)
Summary of the method: as §1

[9] = Tertiary RLuc qRT-PCR qHTS assay for Zika virus inhibitors (AID 1347169); also: top concentration of the series differs between compounds; nearly all actives have a fitted effect of over 55% in size
Summary of the method: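 Orthogonal cell-based infection assay using recombinant ZIKV-RLuc (Cambodian) in Vero cells; compound added prior to virus at MOI 1-2. Incubation lasts 48-72 hrs at 37 degrees C before live-cell Renilla substrate is added and luminescence measured.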

[10] = target: Calcium and integrin-binding protein 1 (Homo sapiens) (UniProt Q99828); test: Primary qHTS for Identification of Calcium Integrin Binding Protein 1 (CIB1) Competitor (AID 1508620);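 also: GST tagged CIB1 binding a fluorescein labelled alphaIIb integrin peptide tracer; top concentration of the series differs between compounds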
Sequence of Calcium and integrin-binding protein 1 (Homo sapiens) (Q99828 whole entry, looked up): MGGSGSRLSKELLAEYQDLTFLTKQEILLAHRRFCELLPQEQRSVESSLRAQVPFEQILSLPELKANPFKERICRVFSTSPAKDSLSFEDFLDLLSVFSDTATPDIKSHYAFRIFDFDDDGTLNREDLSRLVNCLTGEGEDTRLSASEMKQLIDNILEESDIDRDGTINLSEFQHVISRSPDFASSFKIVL
Summary of the method: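 Fluorescence polarization competition: CIB1-GST (1 uM final) preincubated with compound 15 min at room temperature, then FITC-labeled alphaIIb peptide (100 nM final) added for another 15 min. Polarization read at Ex 480/Em 540.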

[11] = target: Glucocorticoid receptor (Homo sapiens) (UniProt P04150); test: GR-GFP Redistribution (AID 450;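 active = compounds whose dose series gives a full or clear partial fitted curve of increased nuclear translocation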; also: potency is read from the fitted curve at half-maximal effect); conditions: U2OS GR-GFP nuclear translocation, laser cytometry, 2 h
Sequence of Glucocorticoid receptor (Homo sapiens) (P04150 whole entry, looked up, the tested form may be a part): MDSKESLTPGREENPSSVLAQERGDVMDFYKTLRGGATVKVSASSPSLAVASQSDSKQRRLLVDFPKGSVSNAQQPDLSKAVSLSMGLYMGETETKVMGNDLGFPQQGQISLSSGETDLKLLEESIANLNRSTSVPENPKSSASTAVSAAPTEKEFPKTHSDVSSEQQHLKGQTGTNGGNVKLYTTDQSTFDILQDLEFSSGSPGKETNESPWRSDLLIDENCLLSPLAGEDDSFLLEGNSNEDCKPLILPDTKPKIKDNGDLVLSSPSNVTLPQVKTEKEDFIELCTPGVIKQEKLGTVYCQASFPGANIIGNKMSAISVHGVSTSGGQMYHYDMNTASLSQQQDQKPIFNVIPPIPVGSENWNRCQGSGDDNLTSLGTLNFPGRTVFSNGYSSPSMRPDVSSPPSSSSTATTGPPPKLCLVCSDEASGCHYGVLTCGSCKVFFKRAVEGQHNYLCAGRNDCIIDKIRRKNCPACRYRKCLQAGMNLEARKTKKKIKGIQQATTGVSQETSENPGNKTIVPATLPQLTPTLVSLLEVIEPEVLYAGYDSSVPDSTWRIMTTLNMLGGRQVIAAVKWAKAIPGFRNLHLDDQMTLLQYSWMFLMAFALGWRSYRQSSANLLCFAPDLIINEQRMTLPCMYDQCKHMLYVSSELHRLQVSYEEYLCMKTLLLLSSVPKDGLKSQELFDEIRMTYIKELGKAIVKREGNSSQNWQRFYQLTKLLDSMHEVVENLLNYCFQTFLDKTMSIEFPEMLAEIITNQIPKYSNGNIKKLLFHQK

[12] = target: Glucocorticoid receptor (Homo sapiens) (UniProt P04150); test: GR-EFC Redistribution (AID 451; calls by dose curve; also: potency is read from the fitted curve at half-maximal effect); conditions: CHO-K1 GR-EFC translocation, beta-gal luminescence, 2 h
Summary of the method: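 CHO-K1 cells stably expressing nuclear-localized β-gal enzyme acceptor and GR fused C-terminally to the enzyme donor fragment; ligand-driven nuclear translocation restores β-gal by complementation. Compounds titrated up to 46 uM final, 2 h at 37 °C; luminescence read.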

[13] = target: Cytochrome P450 3A4 (Homo sapiens) (UniProt P08684); test: qHTS Assay for Activators of Cytochrome P450 3A4 (AID 885); also: nearly all actives have a fitted effect of over 65% in size
Sequence of Cytochrome P450 3A4 (Homo sapiens) (P08684 whole entry, looked up): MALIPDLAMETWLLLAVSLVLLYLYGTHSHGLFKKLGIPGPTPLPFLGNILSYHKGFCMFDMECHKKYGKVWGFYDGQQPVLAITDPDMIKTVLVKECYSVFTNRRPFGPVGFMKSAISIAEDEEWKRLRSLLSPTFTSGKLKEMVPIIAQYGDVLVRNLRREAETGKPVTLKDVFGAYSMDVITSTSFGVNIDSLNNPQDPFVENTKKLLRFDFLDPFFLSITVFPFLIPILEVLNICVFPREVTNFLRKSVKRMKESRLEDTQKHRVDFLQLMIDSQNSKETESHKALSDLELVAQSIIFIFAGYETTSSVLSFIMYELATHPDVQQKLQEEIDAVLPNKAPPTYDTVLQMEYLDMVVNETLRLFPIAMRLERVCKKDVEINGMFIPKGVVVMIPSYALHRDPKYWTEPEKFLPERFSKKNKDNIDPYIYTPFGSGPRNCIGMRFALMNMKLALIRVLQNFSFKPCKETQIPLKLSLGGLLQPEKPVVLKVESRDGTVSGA
Summary of the method: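 CYP3A4 activity: Luciferin-PPXE O-dealkylation, 25uM substrate, 200mM KPO4, RT throughout. Read-out is luciferase luminescence; higher values reflect activation.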

[14] = target: Ubiquitin carboxyl-terminal hydrolase 1 (Homo sapiens) (UniProt O94782); test: Inhibitors of USP1/UAF1: Pilot qHTS (AID 504865); also: potency is read from the fitted curve at half-maximal effect; nearly all actives have a fitted effect of over 35% in size
Sequence of Ubiquitin carboxyl-terminal hydrolase 1 (Homo sapiens) (O94782 whole entry, looked up): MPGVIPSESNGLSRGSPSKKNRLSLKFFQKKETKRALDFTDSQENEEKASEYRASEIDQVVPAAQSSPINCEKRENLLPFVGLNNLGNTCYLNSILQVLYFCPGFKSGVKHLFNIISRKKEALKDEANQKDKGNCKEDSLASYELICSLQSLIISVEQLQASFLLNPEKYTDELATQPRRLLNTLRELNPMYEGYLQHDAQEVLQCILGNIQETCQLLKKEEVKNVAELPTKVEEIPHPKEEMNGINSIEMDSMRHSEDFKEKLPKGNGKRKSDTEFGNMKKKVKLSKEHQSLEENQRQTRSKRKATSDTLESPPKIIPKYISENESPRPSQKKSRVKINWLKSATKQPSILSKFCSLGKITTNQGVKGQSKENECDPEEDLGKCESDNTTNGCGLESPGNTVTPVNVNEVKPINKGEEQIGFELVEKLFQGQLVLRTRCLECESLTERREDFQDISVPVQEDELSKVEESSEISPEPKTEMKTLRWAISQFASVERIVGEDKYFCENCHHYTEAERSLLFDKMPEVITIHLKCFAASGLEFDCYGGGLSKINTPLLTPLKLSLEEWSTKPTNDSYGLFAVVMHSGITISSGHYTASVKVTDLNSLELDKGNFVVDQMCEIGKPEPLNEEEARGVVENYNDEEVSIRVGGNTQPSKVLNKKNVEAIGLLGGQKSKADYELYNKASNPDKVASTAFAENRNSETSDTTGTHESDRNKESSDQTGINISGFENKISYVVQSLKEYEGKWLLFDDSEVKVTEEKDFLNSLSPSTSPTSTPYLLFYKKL
Summary of the method: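 Kinetic fluorescence assay: 1nM USP1/UAF1, 15 min compound preincubation, then 150nM Ub-Rho; 480/540 nm.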

[15] = target: DNA dC->dU-editing enzyme APOBEC-3G (Homo sapiens) (UniProt Q9HC16); test: qHTS for inhibitors of Vif-A3G interactions: Validation (AID 588379)
Sequence of DNA dC->dU-editing enzyme APOBEC-3G (Homo sapiens) (Q9HC16 whole entry, looked up): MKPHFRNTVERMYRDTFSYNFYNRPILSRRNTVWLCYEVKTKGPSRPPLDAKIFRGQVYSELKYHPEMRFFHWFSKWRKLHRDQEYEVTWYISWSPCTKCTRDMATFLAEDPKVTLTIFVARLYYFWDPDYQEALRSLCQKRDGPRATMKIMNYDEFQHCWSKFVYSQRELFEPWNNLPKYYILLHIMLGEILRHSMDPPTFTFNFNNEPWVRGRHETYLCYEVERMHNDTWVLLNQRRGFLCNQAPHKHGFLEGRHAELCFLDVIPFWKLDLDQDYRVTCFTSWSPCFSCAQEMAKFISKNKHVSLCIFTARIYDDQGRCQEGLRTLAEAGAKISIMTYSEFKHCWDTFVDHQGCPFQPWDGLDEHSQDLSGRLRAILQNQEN
Summary of the method: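 Yellow fluorescence (Ex 488, Em 500-530) of Vif-coexpressing HeLa A3G-eYFP cells, scanned by Acumen cytometer, reports blocked A3G degradation. Cells plated at 700/well overnight at 37 deg C before compound addition, then a further overnight compound incubation at 37 deg C.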

[16] = target: Rap guanine nucleotide exchange factor 3 (Homo sapiens) (UniProt O95398); test: Confirmatory qHTS for agonist of cAMP-regulated guanine nucleotide exchange factor 3 (EPAC1) (AID 1645881);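 also: EPAC1 catalysed release of BODIPY-GDP from Rap1B seen as fluorescence loss; nearly all actives have a fitted effect of over 75% in size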
Sequence of Rap guanine nucleotide exchange factor 3 (Homo sapiens) (O95398 whole entry, looked up): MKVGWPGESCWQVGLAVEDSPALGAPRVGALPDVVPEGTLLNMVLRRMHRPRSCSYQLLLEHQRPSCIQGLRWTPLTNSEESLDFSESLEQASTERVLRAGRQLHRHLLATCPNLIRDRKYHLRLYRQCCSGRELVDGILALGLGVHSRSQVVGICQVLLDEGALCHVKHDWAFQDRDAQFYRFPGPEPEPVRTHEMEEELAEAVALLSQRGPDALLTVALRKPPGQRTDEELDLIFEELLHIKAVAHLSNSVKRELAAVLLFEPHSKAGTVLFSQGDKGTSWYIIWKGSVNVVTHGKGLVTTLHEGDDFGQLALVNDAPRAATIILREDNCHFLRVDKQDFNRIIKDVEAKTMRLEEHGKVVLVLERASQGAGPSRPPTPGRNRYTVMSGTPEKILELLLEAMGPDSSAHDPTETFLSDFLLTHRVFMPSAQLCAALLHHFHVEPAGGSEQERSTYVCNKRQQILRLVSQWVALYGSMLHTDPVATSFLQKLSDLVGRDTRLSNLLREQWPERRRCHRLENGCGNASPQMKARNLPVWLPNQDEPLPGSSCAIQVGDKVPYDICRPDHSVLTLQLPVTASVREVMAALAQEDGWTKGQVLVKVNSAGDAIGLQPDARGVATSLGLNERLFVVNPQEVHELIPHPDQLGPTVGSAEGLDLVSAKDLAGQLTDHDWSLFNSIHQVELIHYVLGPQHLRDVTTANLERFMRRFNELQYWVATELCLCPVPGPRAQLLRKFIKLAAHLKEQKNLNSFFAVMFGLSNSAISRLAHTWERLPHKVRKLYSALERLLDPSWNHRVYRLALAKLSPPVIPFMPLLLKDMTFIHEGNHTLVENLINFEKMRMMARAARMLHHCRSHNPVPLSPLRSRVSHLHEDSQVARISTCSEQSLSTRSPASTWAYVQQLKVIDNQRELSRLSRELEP

[17] = target: Rap guanine nucleotide exchange factor 4 (Homo sapiens) (UniProt Q8WZA2); test: Confirmatory qHTS for agonist of cAMP-regulated guanine nucleotide exchange factor 4 (EPAC2) (AID 1645884);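 also: nucleotide exchange releases bodipy-GDP from Rap1 and this lowers its fluorescence; nearly all actives have a fitted effect of over 65% in size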
Sequence of Rap guanine nucleotide exchange factor 4 (Homo sapiens) (Q8WZA2 whole entry, looked up): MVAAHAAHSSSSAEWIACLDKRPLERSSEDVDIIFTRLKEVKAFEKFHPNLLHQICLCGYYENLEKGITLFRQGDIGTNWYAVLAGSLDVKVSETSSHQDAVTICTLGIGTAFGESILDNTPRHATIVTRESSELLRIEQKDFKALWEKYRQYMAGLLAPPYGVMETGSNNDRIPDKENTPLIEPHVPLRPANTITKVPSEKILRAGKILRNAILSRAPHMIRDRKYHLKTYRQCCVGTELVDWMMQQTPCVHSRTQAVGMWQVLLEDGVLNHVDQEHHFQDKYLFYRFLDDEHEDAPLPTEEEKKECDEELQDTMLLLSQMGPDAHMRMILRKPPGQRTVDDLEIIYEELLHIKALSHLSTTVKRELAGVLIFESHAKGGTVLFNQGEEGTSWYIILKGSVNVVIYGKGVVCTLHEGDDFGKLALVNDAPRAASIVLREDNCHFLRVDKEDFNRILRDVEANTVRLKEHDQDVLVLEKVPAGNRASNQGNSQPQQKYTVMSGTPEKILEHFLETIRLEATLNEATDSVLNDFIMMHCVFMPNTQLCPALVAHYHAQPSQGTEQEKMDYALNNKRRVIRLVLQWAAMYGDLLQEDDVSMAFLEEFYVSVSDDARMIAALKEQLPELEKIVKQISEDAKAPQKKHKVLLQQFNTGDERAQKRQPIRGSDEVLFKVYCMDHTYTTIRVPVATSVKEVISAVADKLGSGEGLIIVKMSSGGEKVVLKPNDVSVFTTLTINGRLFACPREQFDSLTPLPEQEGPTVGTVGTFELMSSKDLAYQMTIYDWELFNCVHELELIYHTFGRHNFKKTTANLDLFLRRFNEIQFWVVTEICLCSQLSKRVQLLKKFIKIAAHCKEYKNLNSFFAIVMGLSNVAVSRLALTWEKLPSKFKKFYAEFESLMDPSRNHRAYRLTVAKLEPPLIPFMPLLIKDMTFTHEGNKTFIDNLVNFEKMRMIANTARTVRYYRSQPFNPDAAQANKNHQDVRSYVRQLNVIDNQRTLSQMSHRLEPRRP

[18] = target: Rap guanine nucleotide exchange factor 4 (Homo sapiens) (UniProt Q8WZA2); test: Confirmatory qHTS for antagonist of cAMP-regulated guanine nucleotide exchange factor 4 (EPAC2) (AID 1645885); also: potency is read from the fitted curve at half-maximal effect; nearly all actives have a fitted effect of over 25% in size
[19] = ZIKV-mCherry secondary qHTS for Zika virus inhibitors (AID 1347158); also: top concentration of the series differs between compounds
Summary of the method: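 Read-out is percent infection: mCherry-positive Vero cells (nuclear-proximal intensity >450 RFU, 3 SD above negative controls) counted by high-content imaging of Hoechst-stained, PFA-fixed wells after 48-72 h with ZIKV-mCherry at MOI 1 and compound.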

[20] = tested on: Zika virus NS2B-NS3 protease (linked construct); test: Confirmatory screen NINDS AMC qHTS for Zika virus inhibitors (AID 1347152); also: potency is read from the fitted curve at half-maximal effect; nearly all actives have a fitted effect of over 70% in size
Summary of the method: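 In this dose-response qHTS, AMC release from 10 microM Bz-Nle-KRR-AMC by 1 nM linked protease is measured over 15 minutes (about 20% conversion) at pH 8.0. Percent inhibition is fitted to a 4-parameter Hill curve.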

## CCCNC(=O)[C@H]1O[C@@H]1C(=O)N[C@H](C(=O)N1CCC[C@H]1C(=O)OC)[C@@H](C)CC
[1]
  Potency: inactive

## CC(=O)Oc1cc2c(c(C)c1OC(C)=O)CC=C1[C@@]2(C)CC[C@@]2(C)[C@H]3C[C@](C)(C(=O)O)CC[C@]3(C)CC[C@]12C
[2]
  Potency: 21.5 µM (active)
[1]
  Potency: 13.4 µM (active)
[3]
  Potency: 3.49 µM (active)
[4]
  Potency: 158 µM (active)
[5]
  Potency: 35.5 µM (active)
[6]
  Potency: 13.1 µM (active)
[7]
  Potency: inactive

## C=NC(C(=O)N[C@H]1C(=O)N2C1SC(C)(C)C2C(=O)O)c1ccccc1 (stereo partly specified)
[2]
  Potency: inactive
[1]
  Potency: 26.7 µM (active)
[8]
  Potency: inactive
[6]
  Potency: inactive
[9]
  Potency: inactive
[7]
  Potency: inactive

## CC#CC(=O)Nc1cc2c(Nc3ccc(F)c(Cl)c3)ncnc2cn1
[1]
  Potency: inactive

## O=C(OCC#CCSc1nnc(-c2ccc(Cl)cc2)o1)c1ccc(F)cc1
[2]
  Potency: inactive
[9]
  Potency: inactive
[10]
  outcome: inactive

## C[C@H](CCC(=O)NCC(=O)O)C1CC[C@H]2[C@H]3C(C[C@H](O)[C@]12C)[C@@]1(C)CC[C@@H](O)C[C@H]1C[C@H]3O (stereo partly specified)
[1]
  Potency: inactive

## O=C(O)c1cc(N(Cc2ccccc2O)Cc2cc(O)ccc2O)ccc1O
[1]
  Potency: inactive

## Cc1nn(C)c2nc(NNC(=O)Nc3cc(Cl)nc(Cl)c3)cc(C(C)C)c12
[1]
  Potency: inactive

## C[S+](=O)([O-])c1ccc(OCC2CN(Cc3ccccc3)C(=O)c3c(ccnc3-c3ccc(OCC(=O)O)cc3)O2)cc1 (stereo unspecified)
[2]
  Potency: inactive
[9]
  Potency: inactive

## CCCCCCCCCCCCCCCCOCC(CO)OC(C)=O (stereo unspecified)
[1]
  activity change, negative = inhibition: 15.1% [at 6.83 µM]

## CCCCCCCCCCCCCCCCOCC(CO)OC (stereo unspecified)
[1]
  activity change, negative = inhibition: 21.3% [at 6.83 µM]

## O=C(Nc1ccc(Oc2ccccc2)cc1)O[C@@H]1CO[C@H]2[C@@H]1OC[C@@H]2n1nnnc1-c1ccc(-c2ccccc2)cc1
[2]
  Potency: inactive
[9]
  Potency: inactive

## Cc1cc(C)cc(C(=O)N(C)[C@H](Cc2ccc(-c3ccccc3)cc2)C(=O)N[C@@H](Cc2c[nH]c3ccccc23)C(=O)O)c1
[11]
  Potency: > 46 µM
[12]
  Potency: > 46 µM
[13]
  Potency: inactive
[14]
  Potency: 79.4 µM (active)
[15]
  Potency: inactive
[2]
  Potency: 19.2 µM (active)
[3]
  Potency: 1.75 µM (active)
[4]
  Potency: 158 µM (active)
[5]
  Potency: 28.2 µM (active)
[8]
  Potency: inactive
[6]
  Potency: inactive
[7]
  Potency: inactive
[16]
  outcome: inactive
[17]
  outcome: inactive
[18]
  Potency: 55.5 µM (active)

## O=C(O)COc1ccc(-c2nccc3c2C(=O)N(Cc2cccc(C(F)(F)F)c2)CC(COc2ccc(OC(F)(F)F)cc2)O3)cc1 (stereo unspecified)
[2]
  Potency: 22.1 µM (active)
[5]
  Potency: 25.1 µM (active)
[9]
  Potency: inactive

## COc1cccc2c1C(=O)c1c(O)c3c(c(O)c1C2=O)C[C@@](O)(C(=O)CO)C[C@@H]3O[C@@H]1C[C@H](N)[C@H](O)[C@H](C)O1
[1]
  Potency: inactive

## O=C(O)c1ccc(-c2cccc(C(F)(F)F)c2)cc1
[2]
  Potency: inactive
[19]
  Potency: inactive
[9]
  Potency: inactive

## CCCCc1nn(-c2ccccc2C(F)(F)F)c(=O)n1Cc1ccc(-c2ccccc2S(=O)(=O)NC(=O)c2sccc2C)cc1
[2]
  Potency: 21.5 µM (active)
[1]
  Potency: 21.2 µM (active)
[5]
  Potency: 28.2 µM (active)
[8]
  Potency: inactive
[6]
  Potency: inactive
[7]
  Potency: inactive

## COc1ccccc1N1CCN(CCn2c(=O)c3c(c4ccccc4n3C)n(C)c2=O)CC1
[20]
  Potency: 27.1 µM (active)
[2]
  Potency: 24.1 µM (active)
[8]
  Potency: inactive
[6]
  Potency: inactive
[9]
  Potency: inactive
[7]
  Potency: inactive

— PubChem BioAssay (NCATS)
